Assay [1] can be described thus: NCI Yeast Anticancer Drug Screen. Data for the rad50 strain (AID 155).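 Also: 0% = growth of vehicle-only cultures of the same strain.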 To be noted: S. cerevisiae rad50 strain growth inhibition, stronger effect = higher value. In short, it runs like this:
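Growth of the mutant yeast was measured after compound exposure and referenced to vehicle-treated cultures.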

Assay [2] can be described thus: NCI Yeast Anticancer Drug Screen. Data for the mec2-1 strain (AID 157). To be noted: S. cerevisiae mec2-1 strain, stronger effect = higher value. In outline:
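Test agents were screened against the mec2-1 yeast strain, with defined DNA repair or cell cycle alteration. Growth was scored as inhibition against vehicle-only controls.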

Assay [3] in a line: NCI Yeast Anticancer Drug Screen. Data for the sgs1 mgt1 strain (AID 161).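 Also: 0% = growth of cultures given vehicle only.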 To be noted: S. cerevisiae sgs1 mgt1 strain, stronger effect = higher value. In outline: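 Genetically altered yeast, compound exposure, growth inhibition relative to vehicle.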
Assay [4] can be described thus: NCI Yeast Anticancer Drug Screen. Data for the cln2 rad14 strain (AID 165).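 Also: 0% = growth equal to vehicle treated cultures.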 To be noted: S. cerevisiae cln2 rad14 strain, stronger effect = higher value. In short, it runs like this: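 Growth of compound-exposed yeast (cln2 rad14 genotype) measured and expressed as inhibition relative to vehicle.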
A short description of assay [5]: NCI Yeast Anticancer Drug Screen. Data for the bub3 strain (AID 167). To be noted: S. cerevisiae bub3 mutant strain, stronger effect = higher value. In short, it runs like this: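 Whole-cell yeast assay. The mutant strain was incubated with compounds, and growth inhibition was determined by comparison with vehicle-treated cells.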
A short description of assay [6]: NCI Yeast Anticancer Drug Screen. Data for the mlh1 rad18 strain (AID 175). To be noted: S. cerevisiae mlh1 rad18 strain growth inhibition, stronger effect = higher value. In outline: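 In this whole-cell yeast screen, a strain with altered DNA damage repair is challenged with compound, and its growth is measured against matched vehicle-treated controls.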
The mark [7] stands for this setting: at 5.0 µM (retest, dose inferred, filed as 0.5).
Setting [8] is: at 50.0 µM (retest, dose inferred, filed as 5.0).

This is part of a sample that, as a whole, favours compounds with a hit. Of some 79,000 tested, about 15% had one in any assay. A number with no mark means an inactive call. Active and inactive are the calls of the source. Rule as the data show it: active = growth inhibition above about 70%; inactive = the rest.

As for `O=[N+]([O-])c1ccc(CO)o1`, the growth inhibition was 10% in assay [1] (setting [7]); 68% in assay [1] (setting [8]); 93.1% (active) in assay [1] (at 50.0 µM); 0% in assay [2] (setting [7]); 10% in assay [2] (setting [8]); 38.8% in assay [2] (at 50.0 µM). The growth inhibition was 2% in assay [3] (setting [7]); 14% in assay [3] (setting [8]); 76.4% (active) in assay [3] (at 50.0 µM); 3% in assay [4] (setting [7]); -2% in assay [4] (setting [8]); 29.1% in assay [4] (at 50.0 µM). The growth inhibition in assay [5] (setting [7]) is 0%; in assay [5] (setting [8]), 1%; in assay [5] (at 50.0 µM) it was 26.7%; in assay [6] (setting [7]), 6%; in assay [6] (setting [8]), 33%; in assay [6] (at 50.0 µM) it was 84.5% (active).

With `CN1C=COC1N=C1CCCCC1` (configuration not stated), the growth inhibition in assay [1] (setting [7]) was 13%; in assay [1] (setting [8]) it was 10%; in assay [1] (at 50.0 µM), -24.2%; in assay [2] (setting [7]), -1%; in assay [2] (setting [8]), -5%; in assay [2] (at 50.0 µM), -7%. In addition, the growth inhibition is -2% in assay [3] (setting [7]); 17% in assay [3] (setting [8]); -5.2% in assay [3] (at 50.0 µM); 11% in assay [4] (setting [7]); 0% in assay [4] (setting [8]); 16.6% in assay [4] (at 50.0 µM). Further, the growth inhibition in assay [5] (setting [7]) is 18%; in assay [5] (setting [8]), 10%; in assay [5] (at 50.0 µM) it was -13%; in assay [6] (setting [7]), -13%; in assay [6] (setting [8]), 6%; in assay [6] (at 50.0 µM) it was -32.1%.

As for `C/C(=N\NC(=S)N1CCN(C2CCCCCC2)CC1)c1ccccn1`, the growth inhibition was -4% in assay [1] (setting [7]); 99% (active) in assay [1] (setting [8]); 50.5% in assay [1] (at 50.0 µM); -6% in assay [2] (setting [7]); 99% (active) in assay [2] (setting [8]); 65.3% in assay [2] (at 50.0 µM). Further, the growth inhibition in assay [3] (setting [7]) was -4%; in assay [3] (setting [8]), 99% (active); in assay [3] (at 50.0 µM), 26.1%; in assay [4] (setting [7]), 8%; in assay [4] (setting [8]), 99% (active); in assay [4] (at 50.0 µM), 42%. For the same compound, the growth inhibition is -17% in assay [5] (setting [7]); 99% (active) in assay [5] (setting [8]); 19.4% in assay [5] (at 50.0 µM); 14% in assay [6] (setting [7]); 99% (active) in assay [6] (setting [8]); 40% in assay [6] (at 50.0 µM).

Regarding `NC1=NCN(C2OC(COCc3ccccc3)C(OCc3ccccc3)C2OCc2ccccc2)C(=O)N1` (configuration not stated), the growth inhibition in assay [1] (setting [7]) is 5%; in assay [1] (setting [8]), 57%; in assay [1] (at 50.0 µM) it was 66.5%; in assay [2] (setting [7]) it was 8%; in assay [2] (setting [8]) it was 28%; in assay [2] (at 50.0 µM), 45.6%. The growth inhibition was 5% in assay [3] (setting [7]); 59% in assay [3] (setting [8]); 99.4% (active) in assay [3] (at 50.0 µM); -7% in assay [4] (setting [7]); 58% in assay [4] (setting [8]); 80.2% (active) in assay [4] (at 50.0 µM). Further, the growth inhibition in assay [5] (setting [7]) is -1%; in assay [5] (setting [8]), 56%; in assay [5] (at 50.0 µM) it was 98% (active); in assay [6] (setting [7]), 1%; in assay [6] (setting [8]) it was 86% (active); in assay [6] (at 50.0 µM), 99% (active).

For the compound `CN1C(=O)c2cccc3cc([N+](=O)[O-])cc(c23)C1=O`, the growth inhibition in assay [1] (setting [7]) is 6%; in assay [1] (setting [8]), 80% (active); in assay [1] (at 50.0 µM), 82.7% (active); in assay [2] (setting [7]), -16%; in assay [2] (setting [8]), 76% (active); in assay [2] (at 50.0 µM), 29.1%. Further, the growth inhibition in assay [3] (setting [7]) was 6%; in assay [3] (setting [8]) it was 69%; in assay [3] (at 50.0 µM), 85.8% (active); in assay [4] (setting [7]), 17%; in assay [4] (setting [8]), 80% (active); in assay [4] (at 50.0 µM) it was 56.6%. The growth inhibition in assay [5] (setting [7]) is 3%; in assay [5] (setting [8]) it was 88% (active); in assay [5] (at 50.0 µM) it was 64%; in assay [6] (setting [7]) it was 15%; in assay [6] (setting [8]), 53%; in assay [6] (at 50.0 µM), 56.6%.

As to `O=[N+]([O-])C1C2C=CC(C2)[C@H]1c1ccc(Cl)cc1Cl` (some centres not stated), the growth inhibition in assay [1] (setting [7]) is 28%; in assay [1] (setting [8]), 70% (active); in assay [1] (at 50.0 µM), 89.5% (active); in assay [2] (setting [7]), 29%; in assay [2] (setting [8]), 85% (active); in assay [2] (at 50.0 µM), 93.2% (active). Besides, the growth inhibition in assay [3] (setting [7]) was 33%; in assay [3] (setting [8]) it was 96% (active); in assay [3] (at 50.0 µM), 92.2% (active); in assay [4] (setting [7]) it was 15%; in assay [4] (setting [8]) it was 73% (active); in assay [4] (at 50.0 µM), 89% (active). The growth inhibition in assay [5] (setting [7]) is 52%; in assay [5] (setting [8]), 93% (active); in assay [5] (at 50.0 µM), 91.6% (active); in assay [6] (setting [7]), 37%; in assay [6] (setting [8]), 89% (active); in assay [6] (at 50.0 µM) it was 89.2% (active).

As for `CC12CCC(O)CC1=CCC1C2CCC2(C)/C(=C\C#N)CCC12` (configuration not stated), the growth inhibition was -6% in assay [1] (setting [7]); 53% in assay [1] (setting [8]); 69.2% in assay [1] (at 50.0 µM); 5% in assay [2] (setting [7]); 78% (active) in assay [2] (setting [8]); 9.9% in assay [2] (at 50.0 µM). Also, the growth inhibition in assay [3] (setting [7]) is 11%; in assay [3] (setting [8]), 90% (active); in assay [3] (at 50.0 µM), 52.3%; in assay [4] (setting [7]), 2%; in assay [4] (setting [8]), 81% (active); in assay [4] (at 50.0 µM), -1.95%. The growth inhibition is 2% in assay [5] (setting [7]); 87% (active) in assay [5] (setting [8]); 31.3% in assay [5] (at 50.0 µM); -8% in assay [6] (setting [7]); 97% (active) in assay [6] (setting [8]); 73.9% (active) in assay [6] (at 50.0 µM).

`O=C1OC(CC(=O)c2ccccc2Cl)C(Cl)=C1Cl` (configuration not stated): the growth inhibition in assay [1] (setting [7]) was 6%; in assay [1] (setting [8]) it was 33%; in assay [1] (at 50.0 µM), 38.1%; in assay [2] (setting [7]) it was 7%; in assay [2] (setting [8]), 35%; in assay [2] (at 50.0 µM), 12.6%. Further, the growth inhibition in assay [3] (setting [7]) was 39%; in assay [3] (setting [8]) it was 52%; in assay [3] (at 50.0 µM), 58.9%; in assay [4] (setting [7]), 16%; in assay [4] (setting [8]) it was 30%; in assay [4] (at 50.0 µM), 46.6%. The growth inhibition in assay [5] (setting [7]) was 1%; in assay [5] (setting [8]), 37%; in assay [5] (at 50.0 µM), -0.55%; in assay [6] (setting [7]), 23%; in assay [6] (setting [8]), 62%; in assay [6] (at 50.0 µM), 65.7%.

For the compound `O=C(OC1C=C=CS(=O)(=O)CC#C/C=C\1)c1cnc2ccccc2n1` (configuration not stated), the growth inhibition in assay [1] (setting [7]) is 15%; in assay [1] (setting [8]), 96% (active); in assay [1] (at 50.0 µM), 76.9% (active); in assay [2] (setting [7]) it was -17%; in assay [2] (setting [8]), 95% (active); in assay [2] (at 50.0 µM), 75.8% (active). Moreover, the growth inhibition in assay [3] (setting [7]) is -28%; in assay [3] (setting [8]) it was 91% (active); in assay [3] (at 50.0 µM), 74.3% (active); in assay [4] (setting [7]), 15%; in assay [4] (setting [8]), 90% (active); in assay [4] (at 50.0 µM), 78.5% (active). The growth inhibition in assay [5] (setting [7]) was -36%; in assay [5] (setting [8]), 94% (active); in assay [5] (at 50.0 µM), 79.5% (active); in assay [6] (setting [7]) it was 19%; in assay [6] (setting [8]), 97% (active); in assay [6] (at 50.0 µM), 69.3%.

The values are drawn from PubChem BioAssay (NCI).
